Out of some 340,000 compounds screened, about 1,400 (0.41%) were called active. Inconclusive results (about 4%) are left out. The call rests on the fitted dose curve; cell line not stated here. Only a selection was taken, and actives are over-represented in it overall.
Assay: qHTS for Antagonists of gsp, the Etiologic Mutation Responsible for Fibrous Dysplasia/McCune-Albright Syndrome: qHTS; further: nearly all actives have a fitted effect of over 65% in size
Conditions: gsp-mutant cells, cAMP HTRF, 30 min; series mostly up to 76.9 µM; activity change, negative = inhibition: at the top concentration
Summary of the method: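 Cells in G418 medium, seeded 16-24 h, 37C; buffer exchange to DPBS + 1 mM CaCl2, 0.5 mM MgCl2, 0.05% BSA; cpds in DMSO + […] (300 uM stock), 30 min 37C; HTRF cAMP detection.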
On the % scale 0 is the no-effect control and ±100 the full control effect; potency means the concentration at half of the fitted maximal effect.

Activity change, negative = inhibition, inactive:
CNc1nc(=O)n(C2CCCO2)cc1C (stereo not drawn) 2.75%
Cc1ccccc1OCC(=O)Nc1ccc(S(=O)(=O)N2CCOCC2)cc1 5.51%
Cc1ccccc1OCC(=O)Nc1ccc2c(c1)ncn2C -2.05%
COc1ccc2nc(N3C(=O)C(O)=C(C(=O)c4ccco4)C3c3ccco3)sc2c1 (stereo not drawn) 7.04%
OCCN1CCN(CCO)C1=S 17.1%
N#CC1=C(N)Oc2cc(N)ccc2C1c1ccccc1 (stereo not drawn) -9.27%
O=S(=O)(c1ccc(NC(=S)NN=C(C2CC2)C2CC2)cc1)N1CCOCC1 2.12%
CN(C)/N=C/c1cc(Cl)cc([N+](=O)[O-])c1O -5.84%
O=C1CC(c2ccccc2)C(=O)N2C(=O)CC(c3ccccc3)C(=O)N12 (stereo not drawn) -0.683%
Cc1nc(Nc2ccccc2C)c2cnn(C)c2n1 -6.29%
COc1ccc(N=C2C=CC(=O)O2)cc1 -8.22%
O=C(CCNC(=O)c1ccccc1)Nc1nc2ccccc2s1 -0.519%
N=C1C(c2nc3ccccc3s2)=C(O)CN1NC(=O)c1ccc([N+](=O)[O-])cc1 -17.5%
CC(=O)Nc1ccc(C(=O)Nc2cc(S(=O)(=O)N3CCOCC3)ccc2N2CCOCC2)cc1 -0.849%
CC1(C)N=C(N)NC(Nc2ccc(Cl)cc2)=N1 1.61%
O=C(O)c1ccccc1NC(=O)c1ccccc1-c1ccccc1C(=O)O -3.83%
CC1CCCCC1NCC(=O)Nc1ccccc1C(=O)Nc1ccccc1 (stereo not drawn) -0.348%
c1ccc(CCc2ccccn2)cc1 -0.801%
Cc1cc(N2C(=O)C(=O)/C(=C(/O)c3ccc(Cl)cc3)C2c2cccc(Br)c2)no1 (stereo not drawn) -14.8%
Cc1cc(N2C(=O)C(=O)/C(=C(/O)c3ccccc3)C2c2cccc(Br)c2)no1 (stereo not drawn) -1.68%
COc1ccc(CNCCCNCc2ccc(OC)c(OC)c2)cc1OC 16.7%
O=C1NC(c2ccccc2)Cc2ccncc21 (stereo not drawn) 11%
COCCSc1nnc(NC(=O)CCS(=O)(=O)Cc2ccccc2)s1 7.57%
CCOc1ccc(NC(=O)c2nc(SCC)ncc2Cl)cc1 -5.77%
Cc1nnc(NC(=O)c2ccc3nccnc3c2)s1 -29.3%
CSc1ncc(Cl)c(C(=O)Nc2cc(C)ccc2C)n1 19.4%
Cc1cccc(NC(=O)c2nc(S(=O)(=O)Cc3ccccc3)ncc2Cl)c1 -12.5%
Cc1ccc(S(=O)(=O)CC(=O)Nc2nnc(C)s2)cc1 -10.7%
CC(C)(C)OC(=O)N1CCC(C(=O)Nc2cccc(C(=O)NCCc3ccccc3)c2)CC1 -27.3%
CC(=O)c1cccc(NC(=S)N2CCCC2)c1 10.4%
COc1cccc(CNS(=O)(=O)c2ccc3c(c2)CC(C)N3C(=O)C2CCC2)c1 (stereo not drawn) -8.73%
COc1ccc(NC(=O)N2CCCC(c3nc(-c4ccc(F)cc4)no3)C2)cc1 (stereo not drawn) -17.7%
CC(C)OC(=O)c1ccc(NCc2cc(O)ccc2O)cc1Cl -14.4%
O=C(Cc1ccc([N+](=O)[O-])cc1)NCCc1ccc2c(c1)OCO2 -3.61%
CCOc1cc(C(=O)N(Cc2ccccc2)c2ccc(C)cc2)ccc1OCC(=O)N1CCOCC1 -18.4%
CCSc1nsc(NC(=O)Nc2ccccc2OC)n1 -1.84%
C=CCCC(=O)N1C[C@H]2CON(C)[C@H]2C[C@H]1c1cccc(Nc2ccccc2)c1 5.91%
O=C(COc1ccc(Cl)cc1[N+](=O)[O-])N1CCCCC1 1.01%
Cc1cc(NC(=O)COn2nnc3ccccc32)no1 1.85%
O=C(NC1=CC(=O)c2ccccc2C1=O)c1ccccc1 -7.83%
COc1ccc(Cn2cc(CN3CCS(=O)(=O)N(Cc4ccc(-c5cccc(Cl)c5)cc4)C(C)C3=O)nn2)cc1 (stereo not drawn) 1.24%
COc1ccc(-c2onc(C)c2-c2ccc3c(c2)OCCO3)c(O)c1 -8.76%
CCOc1ccccc1NC(=S)C(=C([O-])c1ccc2c(c1)OCCO2)[n+]1ccc(CC)cc1 -11.2%
Cc1nn(-c2ncccn2)c2c1C(=O)CC(C)(C)C2Br (stereo not drawn) 1.24%
Cc1ccc(CSc2nc(-c3ccccc3)c(C#N)c(=O)[nH]2)cc1 -19.2%
O=C(CN1CCCCCC1)Nc1ccc(Br)cc1[N+](=O)[O-] 8.23%
COc1ccc(CNC(=O)CN2C(=O)c3ccccc3S2(=O)=O)cc1 -3.81%
CSc1nsc(NC(=O)Nc2ccccc2)n1 -11.3%
O=S(=O)(O)c1cc2onnc2c2ccccc12 7.02%
Cc1ccc(C(=O)O)c(NC=O)c1OCc1ccccc1 3.23%
NC(=O)C1(Nc2ccc(-c3ccccc3)cc2)CCCC1 1.29%
Cc1cc(NC(=O)COc2ccc([N+](=O)[O-])cc2)no1 -1.16%
O=C(OC12CC3CC(CC(C3)C1)C2)c1ccc(NCc2cc(O)ccc2O)cc1 -1.83%
CCCNC(=O)CCn1nc(-c2ccccc2)c2ccccc2c1=O -5.21%
COc1cccc(C=CC(=O)C=CC=Cc2ccccc2)c1 -6.85%
O=C(NNC1CC(=O)N(c2cccc(Cl)c2)C1=O)c1cccnc1 (stereo not drawn) 2.65%
Cc1ccc2oc(=O)ccc2c1 3.3%
O=C(O)C(=Cc1ccccc1[N+](=O)[O-])c1ccccc1 2.7%
O=C(CCl)NNc1nc(-c2ccccc2)c2cc(Cl)ccc2n1 -5.34%
O=[N+]([O-])c1ccc(N=NNc2ccc([N+](=O)[O-])cc2)cc1 -1.67%
CCN1CCN(Cc2c(O)ccc3c(=O)c(-c4ccc(OC)c(OC)c4)c(C(F)(F)F)oc23)CC1 -1.2%
O=C(NNC(=O)c1ccc2ccccc2c1)c1ccc(Cl)cc1 5.3%
NC1=NOC(=O)C1C1CCCCC1 (stereo not drawn) 6.81%
CCOC(=O)C1CCCN(C(=O)CN(c2ccc(OC)cc2)S(=O)(=O)c2c(C)noc2C)C1 (stereo not drawn) -1.51%
CC1C(C)N(C(=O)CCl)c2ccccc2N1C(=O)CCl (stereo not drawn) 1.2%
O=C(Nc1cccc(Br)c1)C1CC(=O)N(C2CCCC2)C1 (stereo not drawn) 5.57%
Cc1ccc(C)c(S(=O)(=O)N(C)c2ccc(OC(=O)C3CCN(C(=O)c4ccc(F)cc4)CC3)cc2)c1 6.12%
Cc1ccc(S(=O)(=O)CCC(=O)OCC(=O)N(C)Cc2ccccc2)cc1 -17.5%
CC(C)(C)S(=O)(=O)N1Cc2cc(CO)cc(CCO)c2[C@H]1CCO 6.66%
O=C(/C=C/c1ccc(Cl)cc1Cl)c1cccnc1 6.49%
COc1ccc(/C=C/C(=O)OCC(=O)N2CCN(S(=O)(=O)c3ccc(C)cc3C)CC2)cc1OC -14.6%
O=c1c2ccccc2ncn1CCc1ccncc1 1.41%
COc1cccc(CNS(=O)(=O)c2ccc3c(c2)CC(C)N3C(C)=O)c1 (stereo not drawn) -6.13%
C=C(C)C(=O)Nc1cccc(C(C)=O)c1 -4.03%
N#Cc1c(-c2ccccc2)nc(SCc2ccc([N+](=O)[O-])cc2)[nH]c1=O 0.198%
COc1ccc(-c2ccc3c(c2)C2CC3CCN2CCC#N)cc1 (stereo not drawn) 2.11%
OCC1(CO)CC2(C1)CC(CO)(CO)C2 -6.02%
O=C(NCCc1ccccc1)c1cccc(NC(=O)c2ccccc2)c1 -1.34%
O=c1ccn([C@@H]2O[C@H](CNS(=O)(=O)c3cc4ccccc4s3)[C@@H](O)[C@H]2O)c(=O)[nH]1 5.45%

Potency, active:
CC(=O)OCC(COC(C)=O)OC(C)=O 35.5 µM
O=C1C(Cl)=C(Oc2ccccc2)C(=O)c2ccccc21 39.8 µM
N#Cc1c(-c2ccccc2)nc(SCc2cccc(C(F)(F)F)c2)[nH]c1=O 50.1 µM
Cc1ccc(CS(=O)(=O)c2ncc(Cl)c(C(=O)Nc3nnc(C)s3)n2)cc1 31.6 µM
COc1ccc(-c2nn(-c3ccccc3)cc2/C=C2/SC(=S)N(CCCC(=O)O)C2=O)c(C)c1 31.6 µM
CN(CCO)S(=O)(=O)c1ccc2c(c1)C(=O)c1cc(S(=O)(=O)N(C)CCO)ccc1-2 8.91 µM
O=C1CC(c2ccccc2)=NN1c1ccc([N+](=O)[O-])cc1 35.5 µM
COc1ccccc1C1/C(=C(/O)c2ccc(OC(C)C)cc2)C(=O)C(=O)N1c1cc(C)on1 (stereo not drawn) 28.2 µM
CCN(C(=O)C1CCCN(c2nc(-c3ccc(OC)cc3)no2)C1)c1ccc(OC)cc1 (stereo not drawn) 35.5 µM
COC(=O)Cn1nc(-c2ccccc2)c2cc(Cl)ccc21 31.6 µM
Nc1nonc1-n1nnc(C(=O)N/N=C/c2c[nH]c3ccccc23)c1-c1ccccc1 31.6 µM
CS(=O)(=O)c1ccc2nc(NC(=O)c3ccc(Cl)nc3)sc2c1 31.6 µM
O=[N+]([O-])c1cc([N+](=O)[O-])c(Oc2cc(F)cc(F)c2F)cc1NN1CCCCC1 11.2 µM
Cc1cc2ccccn2c1C(=O)c1cccc(S(=O)(=O)N2CCOCC2)c1 31.6 µM
O=[N+]([O-])c1cc(Cl)cc(/C=N/NC(=S)Nc2cc(S(=O)(=O)N3CCOCC3)ccc2Cl)c1O 50.1 µM
Cc1ccnc(NS(=O)(=O)c2ccc(NC(=O)c3oc4ccc(F)cc4c3C)cc2)n1 22.4 µM
CSc1ncnc2c1ncn2CC(=O)C1CCC2C3CCC4=CC(=O)CCC4(C)C3CCC12C (stereo not drawn) 31.6 µM
O=C(Nc1ccccc1)c1ccccc1NC(=O)C(F)(F)F 31.6 µM
CC(=O)c1c(C)[nH]c(C(=O)COC(=O)c2cccc(S(=O)(=O)N(C)c3ccccc3)c2)c1C 31.6 µM
